# According to ChEMBL document CHEMBL2218924, “A broad activity screen in support of a chemogenomic map for kinase signalling research and drug discovery” (Biochem J, 2013):
# Key:
# [1] = target: T1, Serine/threonine-protein kinase 17A (Homo sapiens) (UniProt Q9UEE5); details: at 10 µM
# T1 sequence (whole entry): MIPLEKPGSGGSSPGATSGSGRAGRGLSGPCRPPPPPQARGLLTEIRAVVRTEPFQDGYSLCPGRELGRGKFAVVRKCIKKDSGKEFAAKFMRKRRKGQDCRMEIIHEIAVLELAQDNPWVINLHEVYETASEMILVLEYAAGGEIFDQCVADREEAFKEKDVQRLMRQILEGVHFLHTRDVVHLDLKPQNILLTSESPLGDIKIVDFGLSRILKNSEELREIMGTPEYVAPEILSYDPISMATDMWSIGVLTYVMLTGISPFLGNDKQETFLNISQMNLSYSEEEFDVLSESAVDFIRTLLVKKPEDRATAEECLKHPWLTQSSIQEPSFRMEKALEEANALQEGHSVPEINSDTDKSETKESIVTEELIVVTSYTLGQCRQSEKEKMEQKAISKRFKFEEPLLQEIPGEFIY
# [2] = target: T2, Dual specificity tyrosine-phosphorylation-regulated kinase 2 (Homo sapiens) (UniProt Q92630); details: at 1 µM
# T2 sequence (whole entry): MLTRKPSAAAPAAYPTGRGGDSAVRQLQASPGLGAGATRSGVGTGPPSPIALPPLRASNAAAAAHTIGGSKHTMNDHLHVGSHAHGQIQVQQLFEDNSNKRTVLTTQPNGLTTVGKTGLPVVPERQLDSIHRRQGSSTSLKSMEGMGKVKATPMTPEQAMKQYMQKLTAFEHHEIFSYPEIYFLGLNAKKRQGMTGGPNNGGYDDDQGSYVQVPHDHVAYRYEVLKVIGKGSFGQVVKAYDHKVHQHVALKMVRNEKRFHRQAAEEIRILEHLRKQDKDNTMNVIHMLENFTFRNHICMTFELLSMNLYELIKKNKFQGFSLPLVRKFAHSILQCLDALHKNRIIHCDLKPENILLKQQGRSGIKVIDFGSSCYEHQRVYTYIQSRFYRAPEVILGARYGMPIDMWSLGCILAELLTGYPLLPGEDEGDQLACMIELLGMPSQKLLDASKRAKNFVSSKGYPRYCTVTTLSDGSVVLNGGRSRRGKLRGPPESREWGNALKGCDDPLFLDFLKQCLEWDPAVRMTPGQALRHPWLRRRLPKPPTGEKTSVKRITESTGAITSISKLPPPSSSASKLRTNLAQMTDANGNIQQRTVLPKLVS
# [3] = target: T2, Dual specificity tyrosine-phosphorylation-regulated kinase 2 (Homo sapiens); details: at 10 µM
# [4] = target: Epidermal growth factor receptor (Homo sapiens) (UniProt P00533); details: at 1 µM
# [5] = target: Epidermal growth factor receptor (Homo sapiens) (UniProt P00533); details: at 10 µM
# [6] = target: T3, Ephrin type-A receptor 1 (Homo sapiens) (UniProt P21709); details: at 1 µM
# T3 sequence (whole entry): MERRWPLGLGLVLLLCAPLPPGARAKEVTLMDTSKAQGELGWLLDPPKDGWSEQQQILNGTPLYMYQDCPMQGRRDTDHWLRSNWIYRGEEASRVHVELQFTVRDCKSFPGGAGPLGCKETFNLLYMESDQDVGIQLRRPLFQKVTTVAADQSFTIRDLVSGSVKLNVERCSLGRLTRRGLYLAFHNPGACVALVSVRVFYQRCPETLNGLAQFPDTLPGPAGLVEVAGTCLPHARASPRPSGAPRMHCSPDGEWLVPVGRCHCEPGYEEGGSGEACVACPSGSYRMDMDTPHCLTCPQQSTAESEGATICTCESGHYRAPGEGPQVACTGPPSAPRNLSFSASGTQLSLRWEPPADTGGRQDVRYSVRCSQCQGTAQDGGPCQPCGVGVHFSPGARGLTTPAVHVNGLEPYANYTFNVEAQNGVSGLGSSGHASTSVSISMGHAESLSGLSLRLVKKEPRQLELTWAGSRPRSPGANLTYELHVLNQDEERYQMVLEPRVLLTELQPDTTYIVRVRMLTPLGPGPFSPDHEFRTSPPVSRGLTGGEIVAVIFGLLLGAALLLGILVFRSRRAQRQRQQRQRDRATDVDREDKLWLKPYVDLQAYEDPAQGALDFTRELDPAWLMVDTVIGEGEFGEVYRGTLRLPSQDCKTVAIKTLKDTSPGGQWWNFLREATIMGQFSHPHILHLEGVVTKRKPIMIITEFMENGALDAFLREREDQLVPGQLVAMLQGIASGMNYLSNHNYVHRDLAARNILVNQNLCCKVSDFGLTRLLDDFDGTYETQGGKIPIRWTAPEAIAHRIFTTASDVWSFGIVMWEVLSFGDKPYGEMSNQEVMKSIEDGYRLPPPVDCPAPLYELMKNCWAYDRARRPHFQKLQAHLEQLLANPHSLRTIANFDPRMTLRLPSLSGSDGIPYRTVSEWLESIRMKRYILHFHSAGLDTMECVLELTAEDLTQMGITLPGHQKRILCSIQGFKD
# [7] = target: T3, Ephrin type-A receptor 1 (Homo sapiens); details: at 10 µM
# [8] = target: Ephrin type-A receptor 2 (Homo sapiens) (UniProt P29317); details: at 1 µM
# Sequence of Ephrin type-A receptor 2 (Homo sapiens) (P29317 whole entry): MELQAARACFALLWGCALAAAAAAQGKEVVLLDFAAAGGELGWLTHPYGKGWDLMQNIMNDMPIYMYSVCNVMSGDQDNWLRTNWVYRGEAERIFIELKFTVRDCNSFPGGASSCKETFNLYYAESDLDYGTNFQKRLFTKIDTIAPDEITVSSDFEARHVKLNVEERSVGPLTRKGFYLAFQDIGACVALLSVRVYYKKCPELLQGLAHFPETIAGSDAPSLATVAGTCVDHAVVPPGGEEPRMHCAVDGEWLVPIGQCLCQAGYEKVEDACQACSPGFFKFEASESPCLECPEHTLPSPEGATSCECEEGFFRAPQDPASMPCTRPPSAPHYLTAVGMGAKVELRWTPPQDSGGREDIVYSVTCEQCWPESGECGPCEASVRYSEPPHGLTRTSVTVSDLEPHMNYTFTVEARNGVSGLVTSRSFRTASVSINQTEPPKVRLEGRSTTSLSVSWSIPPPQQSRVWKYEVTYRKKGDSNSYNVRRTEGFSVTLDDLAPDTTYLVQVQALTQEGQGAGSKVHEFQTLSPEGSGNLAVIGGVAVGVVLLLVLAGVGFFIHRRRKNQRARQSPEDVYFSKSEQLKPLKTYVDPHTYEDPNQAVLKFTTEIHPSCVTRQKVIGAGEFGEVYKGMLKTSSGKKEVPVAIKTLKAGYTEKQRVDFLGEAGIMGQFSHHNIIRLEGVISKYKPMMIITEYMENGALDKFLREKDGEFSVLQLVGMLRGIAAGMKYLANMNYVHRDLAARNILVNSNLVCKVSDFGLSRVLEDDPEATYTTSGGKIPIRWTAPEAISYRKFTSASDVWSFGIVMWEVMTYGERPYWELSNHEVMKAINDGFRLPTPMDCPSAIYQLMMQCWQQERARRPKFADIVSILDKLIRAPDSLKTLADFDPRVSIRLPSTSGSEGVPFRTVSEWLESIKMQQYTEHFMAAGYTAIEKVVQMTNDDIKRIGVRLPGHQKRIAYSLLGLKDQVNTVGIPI
# [9] = target: Ephrin type-A receptor 2 (Homo sapiens) (UniProt P29317); details: at 10 µM
# [10] = target: T4, Ephrin type-A receptor 3 (Homo sapiens) (UniProt P29320); details: at 1 µM
# T4 sequence (whole entry): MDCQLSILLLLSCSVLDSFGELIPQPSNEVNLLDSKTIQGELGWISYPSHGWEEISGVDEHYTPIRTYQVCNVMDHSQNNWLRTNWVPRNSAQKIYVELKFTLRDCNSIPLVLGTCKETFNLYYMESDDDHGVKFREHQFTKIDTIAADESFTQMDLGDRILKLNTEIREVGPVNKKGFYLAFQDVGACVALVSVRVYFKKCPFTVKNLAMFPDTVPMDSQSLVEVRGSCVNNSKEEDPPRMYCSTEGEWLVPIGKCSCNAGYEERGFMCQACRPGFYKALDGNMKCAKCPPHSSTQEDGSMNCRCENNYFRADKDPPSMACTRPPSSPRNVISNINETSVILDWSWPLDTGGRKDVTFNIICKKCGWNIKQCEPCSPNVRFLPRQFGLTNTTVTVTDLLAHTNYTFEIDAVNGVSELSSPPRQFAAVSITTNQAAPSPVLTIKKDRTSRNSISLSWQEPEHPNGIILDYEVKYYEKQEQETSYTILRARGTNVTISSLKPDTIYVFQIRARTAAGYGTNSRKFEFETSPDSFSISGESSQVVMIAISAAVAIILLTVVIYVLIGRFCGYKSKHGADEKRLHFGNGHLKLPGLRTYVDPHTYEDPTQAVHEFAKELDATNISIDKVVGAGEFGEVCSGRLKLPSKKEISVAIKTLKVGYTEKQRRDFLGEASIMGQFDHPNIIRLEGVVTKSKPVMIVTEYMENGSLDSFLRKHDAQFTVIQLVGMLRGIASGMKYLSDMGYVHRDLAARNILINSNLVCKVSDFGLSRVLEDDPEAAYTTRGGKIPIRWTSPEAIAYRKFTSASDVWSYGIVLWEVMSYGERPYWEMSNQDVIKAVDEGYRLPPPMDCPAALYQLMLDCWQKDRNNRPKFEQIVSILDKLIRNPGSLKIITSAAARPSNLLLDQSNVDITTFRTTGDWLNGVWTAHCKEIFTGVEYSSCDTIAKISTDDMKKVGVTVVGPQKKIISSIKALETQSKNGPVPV
# [11] = target: T4, Ephrin type-A receptor 3 (Homo sapiens); details: at 10 µM
# [12] = target: Ephrin type-A receptor 4 (Homo sapiens) (UniProt P54764); details: at 1 µM
# Sequence of Ephrin type-A receptor 4 (Homo sapiens) (P54764 whole entry): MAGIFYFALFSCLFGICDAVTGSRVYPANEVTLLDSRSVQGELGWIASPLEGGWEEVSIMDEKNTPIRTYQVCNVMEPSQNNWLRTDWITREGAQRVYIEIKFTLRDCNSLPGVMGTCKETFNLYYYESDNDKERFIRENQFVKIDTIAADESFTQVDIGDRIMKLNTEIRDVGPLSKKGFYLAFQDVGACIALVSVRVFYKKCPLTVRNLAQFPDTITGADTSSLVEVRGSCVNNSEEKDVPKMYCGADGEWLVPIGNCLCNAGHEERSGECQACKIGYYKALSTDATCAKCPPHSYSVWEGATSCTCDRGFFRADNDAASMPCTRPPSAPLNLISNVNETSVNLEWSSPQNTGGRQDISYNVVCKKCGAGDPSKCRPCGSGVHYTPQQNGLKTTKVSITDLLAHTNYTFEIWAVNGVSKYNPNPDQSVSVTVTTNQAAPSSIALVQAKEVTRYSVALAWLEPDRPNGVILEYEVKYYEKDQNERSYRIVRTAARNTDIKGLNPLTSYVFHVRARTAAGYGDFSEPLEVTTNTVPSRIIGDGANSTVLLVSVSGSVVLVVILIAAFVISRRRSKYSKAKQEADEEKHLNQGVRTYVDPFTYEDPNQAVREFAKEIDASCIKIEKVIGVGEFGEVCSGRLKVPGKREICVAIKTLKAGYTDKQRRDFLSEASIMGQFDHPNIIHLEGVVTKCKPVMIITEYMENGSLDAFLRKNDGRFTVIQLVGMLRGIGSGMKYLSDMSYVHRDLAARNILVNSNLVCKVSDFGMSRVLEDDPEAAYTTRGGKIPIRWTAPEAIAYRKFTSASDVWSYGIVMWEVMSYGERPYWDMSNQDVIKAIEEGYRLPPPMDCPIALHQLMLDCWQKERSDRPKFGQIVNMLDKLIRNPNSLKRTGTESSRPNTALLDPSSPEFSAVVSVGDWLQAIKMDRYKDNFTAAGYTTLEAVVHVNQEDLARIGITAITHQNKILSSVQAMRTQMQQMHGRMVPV
# [13] = target: Ephrin type-A receptor 4 (Homo sapiens) (UniProt P54764); details: at 10 µM
# [14] = target: Ephrin type-A receptor 5 (Homo sapiens) (UniProt P54756); details: at 1 µM
# Sequence of Ephrin type-A receptor 5 (Homo sapiens) (P54756 whole entry): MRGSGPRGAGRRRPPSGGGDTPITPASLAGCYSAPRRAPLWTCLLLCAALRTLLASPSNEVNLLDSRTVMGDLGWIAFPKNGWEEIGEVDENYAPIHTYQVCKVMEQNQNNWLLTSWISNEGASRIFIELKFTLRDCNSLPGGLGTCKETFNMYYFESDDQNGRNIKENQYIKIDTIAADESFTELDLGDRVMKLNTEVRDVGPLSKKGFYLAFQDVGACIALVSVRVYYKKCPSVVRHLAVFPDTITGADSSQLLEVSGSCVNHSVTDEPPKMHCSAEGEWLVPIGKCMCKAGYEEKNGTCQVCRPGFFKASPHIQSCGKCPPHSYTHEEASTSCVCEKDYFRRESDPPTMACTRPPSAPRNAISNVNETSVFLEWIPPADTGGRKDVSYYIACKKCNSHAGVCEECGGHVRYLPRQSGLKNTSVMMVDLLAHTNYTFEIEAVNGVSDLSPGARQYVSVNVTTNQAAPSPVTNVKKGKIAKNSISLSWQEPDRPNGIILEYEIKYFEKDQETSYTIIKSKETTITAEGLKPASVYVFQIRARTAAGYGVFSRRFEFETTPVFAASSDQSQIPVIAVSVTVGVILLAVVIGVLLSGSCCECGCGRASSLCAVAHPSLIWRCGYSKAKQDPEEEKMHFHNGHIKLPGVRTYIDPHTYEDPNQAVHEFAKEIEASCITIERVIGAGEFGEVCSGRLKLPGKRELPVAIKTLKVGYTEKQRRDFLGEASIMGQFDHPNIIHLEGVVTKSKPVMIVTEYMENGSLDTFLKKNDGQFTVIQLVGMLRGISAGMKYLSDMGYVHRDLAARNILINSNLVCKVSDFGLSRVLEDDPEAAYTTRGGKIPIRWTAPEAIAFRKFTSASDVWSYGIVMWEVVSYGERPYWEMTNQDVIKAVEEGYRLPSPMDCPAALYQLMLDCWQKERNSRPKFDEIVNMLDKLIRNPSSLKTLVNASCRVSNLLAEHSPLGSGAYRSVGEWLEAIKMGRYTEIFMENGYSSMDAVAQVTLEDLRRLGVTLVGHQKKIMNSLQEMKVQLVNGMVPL
# [15] = target: Ephrin type-A receptor 5 (Homo sapiens) (UniProt P54756); details: at 10 µM
# [16] = target: Ephrin type-A receptor 7 (Homo sapiens) (UniProt Q15375); details: at 1 µM
# Sequence of Ephrin type-A receptor 7 (Homo sapiens) (Q15375 28-998 limits assumed): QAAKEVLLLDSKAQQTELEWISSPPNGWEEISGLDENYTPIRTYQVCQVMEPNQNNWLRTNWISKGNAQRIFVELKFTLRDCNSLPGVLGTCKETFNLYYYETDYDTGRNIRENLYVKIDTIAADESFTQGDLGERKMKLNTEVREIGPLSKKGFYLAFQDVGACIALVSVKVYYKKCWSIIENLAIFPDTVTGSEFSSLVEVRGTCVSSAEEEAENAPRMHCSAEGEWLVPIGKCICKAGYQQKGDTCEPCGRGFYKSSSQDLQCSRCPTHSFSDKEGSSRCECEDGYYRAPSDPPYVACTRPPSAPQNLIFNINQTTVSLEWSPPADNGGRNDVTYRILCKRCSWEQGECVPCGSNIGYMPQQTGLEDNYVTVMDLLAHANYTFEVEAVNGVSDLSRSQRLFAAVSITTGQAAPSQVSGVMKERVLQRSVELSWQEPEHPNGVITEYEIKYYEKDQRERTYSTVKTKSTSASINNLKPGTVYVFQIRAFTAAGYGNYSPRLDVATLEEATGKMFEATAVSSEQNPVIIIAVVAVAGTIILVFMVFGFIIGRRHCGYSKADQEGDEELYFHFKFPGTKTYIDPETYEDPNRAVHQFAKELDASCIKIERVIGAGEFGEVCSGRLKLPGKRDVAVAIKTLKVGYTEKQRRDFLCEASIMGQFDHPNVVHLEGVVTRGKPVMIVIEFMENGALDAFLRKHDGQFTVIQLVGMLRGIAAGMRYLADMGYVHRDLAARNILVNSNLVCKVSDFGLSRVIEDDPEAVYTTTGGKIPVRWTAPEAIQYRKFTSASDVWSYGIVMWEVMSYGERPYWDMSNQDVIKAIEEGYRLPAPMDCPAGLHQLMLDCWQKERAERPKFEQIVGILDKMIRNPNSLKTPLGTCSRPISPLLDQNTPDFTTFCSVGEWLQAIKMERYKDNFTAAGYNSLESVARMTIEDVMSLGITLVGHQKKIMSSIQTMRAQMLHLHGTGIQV
# [17] = target: Ephrin type-A receptor 7 (Homo sapiens) (UniProt Q15375); details: at 10 µM
# [18] = target: T5, Ephrin type-A receptor 8 (Homo sapiens) (UniProt P29322); details: at 1 µM
# T5 sequence (whole entry): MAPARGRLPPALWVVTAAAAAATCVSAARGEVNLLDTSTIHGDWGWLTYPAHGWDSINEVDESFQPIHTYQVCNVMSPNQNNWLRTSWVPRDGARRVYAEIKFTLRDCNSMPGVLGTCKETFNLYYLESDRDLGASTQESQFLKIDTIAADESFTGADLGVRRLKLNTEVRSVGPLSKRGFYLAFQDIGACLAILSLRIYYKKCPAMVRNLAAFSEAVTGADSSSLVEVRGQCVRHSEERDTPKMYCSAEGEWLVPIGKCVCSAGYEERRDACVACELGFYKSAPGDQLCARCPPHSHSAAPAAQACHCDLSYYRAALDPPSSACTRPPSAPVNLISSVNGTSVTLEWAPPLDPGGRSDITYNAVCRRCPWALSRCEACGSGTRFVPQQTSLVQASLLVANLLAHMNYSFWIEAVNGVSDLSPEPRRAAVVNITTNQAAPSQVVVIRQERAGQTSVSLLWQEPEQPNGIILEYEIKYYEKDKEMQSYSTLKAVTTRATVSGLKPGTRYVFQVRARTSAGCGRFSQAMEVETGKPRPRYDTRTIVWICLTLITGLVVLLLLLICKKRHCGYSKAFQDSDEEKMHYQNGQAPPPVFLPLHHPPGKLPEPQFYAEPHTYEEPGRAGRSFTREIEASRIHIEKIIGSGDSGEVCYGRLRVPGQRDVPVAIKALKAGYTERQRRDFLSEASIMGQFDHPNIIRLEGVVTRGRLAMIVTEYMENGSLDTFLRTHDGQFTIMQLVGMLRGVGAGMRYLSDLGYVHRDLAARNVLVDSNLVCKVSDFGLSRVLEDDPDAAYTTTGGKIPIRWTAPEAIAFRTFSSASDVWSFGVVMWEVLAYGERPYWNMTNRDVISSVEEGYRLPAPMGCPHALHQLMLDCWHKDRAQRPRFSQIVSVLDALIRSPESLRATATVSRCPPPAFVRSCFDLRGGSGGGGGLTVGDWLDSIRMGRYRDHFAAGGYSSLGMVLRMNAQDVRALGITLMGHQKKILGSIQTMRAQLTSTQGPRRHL
# [19] = target: T5, Ephrin type-A receptor 8 (Homo sapiens); details: at 10 µM
# [20] = target: T6, Ephrin type-B receptor 1 (Homo sapiens) (UniProt P54762); details: at 1 µM
# T6 sequence (whole entry): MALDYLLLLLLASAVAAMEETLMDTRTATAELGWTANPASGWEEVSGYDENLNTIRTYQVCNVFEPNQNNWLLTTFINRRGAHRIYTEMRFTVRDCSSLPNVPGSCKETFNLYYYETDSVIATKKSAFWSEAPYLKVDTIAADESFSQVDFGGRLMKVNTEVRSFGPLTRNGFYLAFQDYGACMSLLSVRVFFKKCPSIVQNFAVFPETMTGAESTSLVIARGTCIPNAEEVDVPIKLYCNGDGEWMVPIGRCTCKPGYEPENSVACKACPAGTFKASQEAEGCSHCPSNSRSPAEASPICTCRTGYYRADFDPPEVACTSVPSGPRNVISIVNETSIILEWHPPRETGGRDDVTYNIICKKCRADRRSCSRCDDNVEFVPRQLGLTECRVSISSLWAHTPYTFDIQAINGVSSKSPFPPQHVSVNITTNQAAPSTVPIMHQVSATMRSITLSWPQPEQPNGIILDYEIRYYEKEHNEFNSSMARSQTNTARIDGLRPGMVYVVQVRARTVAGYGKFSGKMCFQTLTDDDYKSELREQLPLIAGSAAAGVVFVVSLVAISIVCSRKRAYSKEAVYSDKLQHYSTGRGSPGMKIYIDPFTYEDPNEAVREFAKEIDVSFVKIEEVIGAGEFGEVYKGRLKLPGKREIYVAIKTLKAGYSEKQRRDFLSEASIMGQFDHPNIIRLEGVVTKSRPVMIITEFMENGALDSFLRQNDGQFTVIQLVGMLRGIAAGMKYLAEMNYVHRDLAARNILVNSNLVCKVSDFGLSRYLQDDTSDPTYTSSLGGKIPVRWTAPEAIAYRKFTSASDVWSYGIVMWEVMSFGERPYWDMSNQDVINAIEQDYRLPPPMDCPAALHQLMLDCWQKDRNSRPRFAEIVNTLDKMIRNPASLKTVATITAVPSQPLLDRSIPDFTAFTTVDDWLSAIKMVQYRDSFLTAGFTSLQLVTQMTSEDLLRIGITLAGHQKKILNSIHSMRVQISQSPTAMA
SMILES,residual activity [1],residual activity [2],residual activity [3],residual activity [4],residual activity [5],residual activity [6],residual activity [7],residual activity [8],residual activity [9],residual activity [10],residual activity [11],residual activity [12],residual activity [13],residual activity [14],residual activity [15],residual activity [16],residual activity [17],residual activity [18],residual activity [19],residual activity [20]
O=C(Nc1cccc(Nc2cc(Nc3cccc(C(F)(F)F)c3)ncn2)c1)C1CC1,50%,97%,99%,-2%,-3%,82%,90%,108%,98%,115%,114%,113%,103%,98%,87%,95%,86%,98%,90%,98%
Oc1ccc(Nc2nc(-c3ccc(Cl)cc3)cs2)cc1,96%,104%,93%,,,95%,63%,88%,113%,107%,111%,113%,103%,112%,86%,105%,102%,99%,96%,108%
O=C1NC(=O)c2cc(Nc3ccc(F)cc3)c(Nc3ccc(F)cc3)cc21,64%,105%,101%,,,69%,52%,100%,80%,104%,76%,100%,83%,93%,71%,74%,21%,87%,56%,82%
COc1cc2ncnc(Nc3ccc(Oc4ccccc4)cc3)c2cc1OC,124%,99%,95%,-1%,-2%,98%,81%,95%,116%,98%,106%,107%,103%,130%,89%,102%,84%,91%,65%,110%
COc1cc2ncnc(Nc3ccc(NC(=O)c4ccccc4)cc3)c2cc1OC,78%,98%,98%,,,107%,106%,,,,102%,109%,102%,104%,97%,92%,66%,103%,103%,97%
